Assay results: PubChem BioAssay (NCI)
The panel holds about 83,000 compounds, 20% with a hit somewhere; the sample as a whole holds those more often.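 Single-concentration screen, 48 h exposure, 96-well plates. Endpoint: percent growth. Below 10 = active.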 Values without a mark were called inactive. Activity calls are given as the source filed them.

test system: SK-MEL-28 melanoma; test: NCI-60 one-dose screen, 48 h (100 = growth as untreated, 0 = no growth, -100 = all killed); details: 10 µM unless noted

Row | SMILES | growth
1 | CSc1nc(Nc2ccc(S(=O)(=O)Nc3ccon3)cc2)c(C#N)c(-c2ccc(Cl)cc2)n1 | 118%
2 | COP(=O)(OC)C(c1ccc(O)cc1)(c1ccc(O)cc1)c1ccc(O)cc1 | 118%
3 | C=C1CCC2C(C)(COC(=O)CC)C(OC(=O)CC)CCC2(C)C1C/C=C1/C(=O)OCC1OC(=O)CC (stereo not drawn) | -36.1% (active)
4 | Cc1cnc2nc(-c3ccc(N(C)C)cc3)cn2c1 | 123%
5 | Cc1ccc2nc3c(n2c1)C(=O)C(=O)c1ccccc1-3 | -86.4% (active)
6 | CC(C)=CCCC(C)c1ccc(C)c2c1OCN(CC1CCNCC1)C2 (stereo not drawn) | 92.5%
7 | CCOc1cc(/C=C/C(=O)C(C(=O)/C=C/c2ccc(OC(=O)CNc3nc4ccccc4[nH]3)c(OCC)c2)C(=O)CNc2nc3ccccc3[nH]2)ccc1OC(=O)CNc1nc2ccccc2[nH]1 | -29.6% (active)
8 | COc1ccc(C(=O)/C=C/c2cccc(Nc3ccnc4cc(Cl)ccc34)c2)cc1 | 44.6%
